Compound activity as filed in PubChem BioAssay.
An excerpt weighted towards active compounds, which were near 27% of everything screened.
sEH inhibitor: soluble epoxide hydrolase (human) inhibition | P34913 | recombinant human sEH enzymatic activity assay | inhibition, % at 2 µM | 91,000 tested, 0.34% active; in the data active means inhibition above about 80%
Target sequence (P34913 whole entry, looked up): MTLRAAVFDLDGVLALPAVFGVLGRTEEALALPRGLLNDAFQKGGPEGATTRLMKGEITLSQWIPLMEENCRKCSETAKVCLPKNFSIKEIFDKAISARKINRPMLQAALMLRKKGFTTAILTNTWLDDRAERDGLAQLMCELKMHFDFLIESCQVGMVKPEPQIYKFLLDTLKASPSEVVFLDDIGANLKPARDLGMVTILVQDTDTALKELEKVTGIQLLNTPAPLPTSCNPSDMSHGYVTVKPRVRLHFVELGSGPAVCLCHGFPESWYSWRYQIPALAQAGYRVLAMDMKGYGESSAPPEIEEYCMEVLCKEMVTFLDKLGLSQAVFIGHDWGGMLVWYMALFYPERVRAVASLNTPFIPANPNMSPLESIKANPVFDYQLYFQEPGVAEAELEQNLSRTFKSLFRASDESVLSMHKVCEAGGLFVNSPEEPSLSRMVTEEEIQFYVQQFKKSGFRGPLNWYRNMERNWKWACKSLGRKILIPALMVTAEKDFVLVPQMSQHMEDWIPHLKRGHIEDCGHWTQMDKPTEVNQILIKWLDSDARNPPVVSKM
CYP2C9 inhib: blocks human cytochrome P450 2C9. P11712. CYP2C9 Supersomes, luciferin-H conversion, luminescence. inhibition, % at 5 µM. 96,000 tested, 20% active. AID 777;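 active means blocking of liver enzyme CYP2C9 beyond about 50% at 5 µM, limit read from the data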
CYP2C9 activ: CYP2C9 (human) activation. recombinant CYP2C9, luciferin-H conversion, luminescence; active compounds read high; factor 1 = untreated enzyme, 0 = blocked. activation factor at 5 µM. 96,000 tested, 1.4% active. AID 1024;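 active means activation factor of 2 or more for CYP2C9 at a 5 µM dose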;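 further: 0 = sulfaphenazole-blocked wells and 1 = vehicle-only wells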
CYP2C19 inhib: inhibitors of human CYP2C19; P33261; CYP2C19 Supersomes, luciferin-H EGE luminescence, 30 min; inhibition, % at 5 µM; 96,000 tested, 21% active;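 active means CYP2C19 inhibition above a set limit at 5 µM in the primary screen, cut at about 50% in these data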;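 further: plate controls were negative control wells for no effect and 2.5 mM tranylcypromine positive control for full effect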
sEH act: soluble epoxide hydrolase (human) activation. P34913. purified human sEH enzymatic activity, activator screen. activation, % at 2 µM. 91,000 tested, 0.04% active; in the data active means activation above about 37%
CYP2C19 act: cytochrome P450 2C19 (human) activation; recombinant CYP2C19, luciferin-H EGE luminescence; active compounds read high; 0 = fully inhibited enzyme, 1 = untreated enzyme; activation factor at 5 µM; P33261; 96,000 tested, under 10 active;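 active means activation factor of at least 2 at 5 µM in the primary screen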;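 further: 0 = wells with 2.5 mM tranylcypromine and 1 = vehicle-only wells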
* hit, by the source's call; · = no result shown.

SMILES	sEH inhibitor	CYP2C9 inhib	CYP2C9 activ	CYP2C19 inhib	sEH act	CYP2C19 act
O=C(O)c1oc2ccc(Br)cc2c1-n1cccc1	-7.0	-4.3	1	-10.4	8.4	1.1
COc1ccc(N2CCN(C(=O)c3ccc(Oc4ccc(C(F)(F)F)cn4)cc3)CC2)cc1	-2.4	12.0	0.9	19.1	4.8	0.8
N#CC(c1cccc(Cl)c1)c1ccc2c(C(F)(F)F)cc(C(F)(F)F)nc2n1 (centres undefined)	-15.6	77.7*	0.2	28.7	16.7	0.7
CC1=Nc2ccccc2/C1=C/c1sc(=O)n(CC(=O)N2CCCC2)c1O	-0.3	20.6	0.8	39.1	2.9	0.6
O=c1c(=NNc2ccccc2Cl)c(=O)c2ccccc12	-2.9	32.4	0.7	60.3*	3.3	0.4
COC(=O)c1cc(C(=O)OC)cc(-n2c(C)cc(C(=O)CC#N)c2C)c1	·	69.3*	0.3	33.8	·	0.7
Cc1ccccc1C(=O)N1CCc2ccccc2C1	-2.7	16.2	0.8	·	2.4	·
O=C(Nc1ccc2nc(-c3ccc(Br)o3)[nH]c2c1)c1cccs1	10.7	66.7*	0.3	45.2	-13.1	0.5
Cc1ccc(CC(=O)N2CCN(c3ccccn3)CC2)cc1	12.4	86.7*	0.1	98.5*	-13.5	0
COc1cccc(OCc2nnc(SCC(=O)NCc3ccco3)n2CCc2ccccc2)c1	2.7	90.8*	0.1	88.1*	-5.1	0.1
CCN(Cc1cc2ccc(C)cc2[nH]c1=O)C(=O)c1ccncc1	-13.9	41.2	0.6	67.6*	15.8	0.3
O=C1C2Sc3[nH]c(=O)sc3C(c3ccccc3)C2C(=O)N1c1ccc(Cl)cc1 (centres undefined)	4.3	52.3*	0.5	67.2*	-0.8	0.3
O=C(NC1CC2CCC(C1)N2C(=O)NC1CCCCC1)NC12CC3CC(CC(C3)C1)C2 (centres undefined)	·	32.8	0.7	27.9	·	0.7
O=C(CN(C1CCCCC1)S(=O)(=O)c1ccccc1)NCc1cccnc1	8.4	·	·	·	-10.2	·
C=CCn1c(SCC(=O)NCc2ccco2)nc2sc3c(c2c1=O)CCC3	4.0	26.9	0.7	-2.5	-4.5	1
CCOC(=O)N1CCN(C(=S)NCCOC)CC1	2.8	-4.2	1	6.8	-3.0	0.9
NC(=O)c1ccccc1N/C=C/C(=O)c1ccco1	17.7	29.0	0.7	59.6*	-14.7	0.4
COc1ccccc1CN(Cc1nc2ccccc2c(=O)[nH]1)C(=O)Nc1ccc(C)cc1	-8.4	34.4	0.7	25.5	10.6	0.7
O=S(=O)(NC1CC1)c1ccc(S(=O)(=O)N(Cc2ccccn2)C2CCCC2)cc1	6.4	70.8*	0.3	62.0*	-3.6	0.4
NC(=O)c1c(NC(=O)c2ccccc2)sc2c1CCc1ccccc1-2	3.9	-6.7	1.1	7.3	-4.3	0.9
CNc1nnc(-c2cc3ccccc3oc2=O)s1	-15.0	12.2	0.9	16.5	13.5	0.8
CCOC(=O)CN1C(=O)C(O)(CC(=O)c2cccc(OC)c2)c2ccccc21 (centres undefined)	-15.7	27.7	0.7	62.8*	13.5	0.4
Cc1noc(C)c1COc1ccc(C(=O)OCC(=O)NC(=O)C2COc3ccccc3O2)cc1 (centres undefined)	-9.7	40.7	0.6	13.8	9.2	0.9
Clc1ccccc1-c1nnc2sc(-c3ccco3)nn12	-5.5	32.9	0.7	69.3*	5.4	0.3
CC(OC(=O)c1ccncc1)C(=O)Nc1cccc(Cl)c1 (centres undefined)	-0.9	63.1*	0.4	75.0*	-2.0	0.3
SMILES	sEH inhibitor	CYP2C9 inhib	CYP2C9 activ	CYP2C19 inhib	sEH act	CYP2C19 act
COc1ccc(S(=O)(=O)CC(O)CN2CCCC2=O)cc1 (centres undefined)	7.5	-18.2	1.2	-7.6	-9.8	1.1
Cn1c(=O)n(C)c2cc(NS(=O)(=O)c3ccc4c(c3)CCCC4)ccc21	-7.1	21.0	0.8	95.3*	7.0	0
O=C(Nc1ccccc1N1CCCC1)c1cccnc1Cl	5.7	·	·	·	-2.9	·
Cc1ccc(C2=[N+]([O-])C(C)N(O)C2(C)C)o1 (centres undefined)	4.5	2.7	1	7.7	-5.8	0.9
C=C(c1cccc2ccccc12)P(=O)(O)O	9.4	-10.0	1.1	-16.8	-9.3	1.2
Cc1ccc(S(=O)(=O)Nc2nc(C)c(NC(=O)OCCCl)s2)cc1	-2.3	89.0*	0.1	3.9	0.0	1
Cc1ccc2nc(Nc3nc(CSc4nnnn4-c4ccccc4)cc(=O)[nH]3)nc(C)c2c1	7.3	79.7*	0.2	67.0*	-8.2	0.3
CC(C)CC(=O)NC(=S)Nc1nc(-c2cccc3ccccc23)cs1	-3.7	57.2*	0.4	41.5	5.8	0.6
CCOC(=O)c1c(C)n(C)c2c(C)cc(O)c(OC(C)=O)c12	5.6	-32.1	1.3	-11.5	-9.6	1.1
CCC(=O)Nc1ccc(S(=O)(=O)Nc2ncccn2)cc1	4.4	8.6	0.9	3.7	-6.3	1
CCC(CC)C(=O)Nc1cccc(C(=O)NCCc2ccc(S(N)(=O)=O)cc2)c1	-7.7	90.2*	0.1	78.2*	3.9	0.2
O=C(CSc1nnnn1C1CCCC1)Nc1cccc(NC(=O)c2ccco2)c1	21.9	82.8*	0.2	83.3*	-24.5	0.2
Oc1ccc(CN2CCCCC2)c2cccnc12	-1.8	·	·	·	7.0	·
Cc1nnc(SCC(=O)N2CCCCC2)s1	0.5	·	·	·	2.8	·
COc1ccccc1C1CC(=O)NC(SCC(=O)Nc2ccccc2)=C1C#N (centres undefined)	9.6	40.5	0.6	76.0*	-10.3	0.2
Oc1ccc(NCc2ccccc2OCc2ccccc2F)cc1	21.6	46.8	0.5	51.7*	-19.9	0.5
COC(=O)CNc1c(-c2ccccc2)nc2ccc(Br)cn12	13.1	76.8*	0.2	69.4*	-15.1	0.3
COC(=O)c1sc2ncccc2c1OCc1ccc(Cl)cc1	-7.3	11.3	0.9	-5.4	4.4	1.1
COc1ccc(CCNC(=O)CCN2C(=O)C3CC=CCC3C2=O)cc1OC (centres undefined)	-4.4	·	·	·	3.4	·
Cc1ccc(NC(=O)CSC2=C(C#N)C(c3ccco3)CC(=O)N2)cc1 (centres undefined)	24.2	49.9	0.5	81.4*	-22.7	0.2
O=C(NCCCn1ccnc1)C(=O)NCc1ccccc1	-3.8	·	·	·	4.0	·
Cc1ccccc1NC(=O)NCCCN1CCN(c2ccccc2)CC1	10.5	38.8	0.6	8.5	-13.0	0.9
COc1ccc(-c2nc(CS(=O)CC(=O)NCc3cccnc3)c(C)o2)cc1 (centres undefined)	-11.6	62.2*	0.4	48.4	14.2	0.5
COc1ccc(N2CCCn3c2nc2c3c(=O)n(Cc3ccc(F)cc3)c(=O)n2C)c(OC)c1	·	-7.9	1.1	1.4	·	1
CCN(CC)S(=O)(=O)c1ccc2oc(C(=O)NCc3ccc(C)cc3)c(C)c2c1	5.2	51.1*	0.5	41.8	-3.3	0.6
CN1C=CC2=C(C#N)C(N)C(C#N)(C#N)C(c3ccccc3)C2C1 (centres undefined)	-17.0	19.2	0.8	1.0	16.1	1
